Key:
[1] = target: T1, Serine/threonine-protein kinase Nek9 (Homo sapiens) (UniProt Q8TD19); settings: at 1 µM;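 note: each value is a mean percent inhibition of NEK9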
T1 sequence (whole entry): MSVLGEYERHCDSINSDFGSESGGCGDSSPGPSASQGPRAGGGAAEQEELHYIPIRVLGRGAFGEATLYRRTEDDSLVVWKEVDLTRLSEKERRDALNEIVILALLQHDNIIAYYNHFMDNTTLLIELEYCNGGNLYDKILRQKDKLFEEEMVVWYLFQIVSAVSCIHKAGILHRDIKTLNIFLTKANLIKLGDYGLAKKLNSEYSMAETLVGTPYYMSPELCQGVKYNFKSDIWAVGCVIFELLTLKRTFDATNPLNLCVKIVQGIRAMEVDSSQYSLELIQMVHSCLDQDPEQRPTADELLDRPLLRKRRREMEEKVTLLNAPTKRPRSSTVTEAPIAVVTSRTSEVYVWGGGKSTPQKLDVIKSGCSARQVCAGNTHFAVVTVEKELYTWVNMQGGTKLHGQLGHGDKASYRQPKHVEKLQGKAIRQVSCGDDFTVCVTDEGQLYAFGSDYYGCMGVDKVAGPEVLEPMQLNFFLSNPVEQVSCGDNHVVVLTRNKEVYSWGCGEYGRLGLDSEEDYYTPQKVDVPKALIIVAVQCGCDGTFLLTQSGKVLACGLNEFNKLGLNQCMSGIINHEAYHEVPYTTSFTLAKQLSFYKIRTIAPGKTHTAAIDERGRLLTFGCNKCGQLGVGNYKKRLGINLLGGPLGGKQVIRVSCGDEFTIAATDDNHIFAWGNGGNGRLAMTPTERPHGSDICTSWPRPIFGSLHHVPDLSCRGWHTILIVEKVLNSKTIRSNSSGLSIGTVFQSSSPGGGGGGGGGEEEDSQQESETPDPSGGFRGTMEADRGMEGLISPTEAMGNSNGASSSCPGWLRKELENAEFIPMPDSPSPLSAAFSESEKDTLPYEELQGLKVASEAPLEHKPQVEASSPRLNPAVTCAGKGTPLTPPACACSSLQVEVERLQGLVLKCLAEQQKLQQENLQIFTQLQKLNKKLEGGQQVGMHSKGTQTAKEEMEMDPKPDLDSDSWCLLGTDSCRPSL

[2] = target: Serine/threonine-protein kinase PLK1 (Homo sapiens) (UniProt P53350); settings: at 0.1 µM
Chain of Serine/threonine-protein kinase PLK1 (Homo sapiens) (P53350 whole entry): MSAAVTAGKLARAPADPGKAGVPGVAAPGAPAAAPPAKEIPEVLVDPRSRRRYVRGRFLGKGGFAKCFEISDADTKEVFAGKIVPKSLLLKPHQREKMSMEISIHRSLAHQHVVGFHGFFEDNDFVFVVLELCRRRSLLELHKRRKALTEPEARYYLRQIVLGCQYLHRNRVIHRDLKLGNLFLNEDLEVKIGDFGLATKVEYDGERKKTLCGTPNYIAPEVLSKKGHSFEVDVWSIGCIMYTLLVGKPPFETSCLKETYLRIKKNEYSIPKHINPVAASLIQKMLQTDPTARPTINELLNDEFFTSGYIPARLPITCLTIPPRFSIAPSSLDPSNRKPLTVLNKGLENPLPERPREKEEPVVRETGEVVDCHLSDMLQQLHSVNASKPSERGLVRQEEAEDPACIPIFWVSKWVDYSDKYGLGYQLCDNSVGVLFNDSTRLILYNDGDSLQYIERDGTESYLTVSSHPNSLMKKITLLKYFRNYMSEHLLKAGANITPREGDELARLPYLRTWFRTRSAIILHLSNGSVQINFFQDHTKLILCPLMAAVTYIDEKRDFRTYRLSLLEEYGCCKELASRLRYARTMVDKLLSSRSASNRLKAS

[3] = target: Serine/threonine-protein kinase PLK1 (Homo sapiens) (UniProt P53350); settings: at 1 µM
[4] = target: T2, Dual specificity protein kinase TTK (Homo sapiens) (UniProt P33981); settings: at 0.1 µM
T2 sequence (whole entry): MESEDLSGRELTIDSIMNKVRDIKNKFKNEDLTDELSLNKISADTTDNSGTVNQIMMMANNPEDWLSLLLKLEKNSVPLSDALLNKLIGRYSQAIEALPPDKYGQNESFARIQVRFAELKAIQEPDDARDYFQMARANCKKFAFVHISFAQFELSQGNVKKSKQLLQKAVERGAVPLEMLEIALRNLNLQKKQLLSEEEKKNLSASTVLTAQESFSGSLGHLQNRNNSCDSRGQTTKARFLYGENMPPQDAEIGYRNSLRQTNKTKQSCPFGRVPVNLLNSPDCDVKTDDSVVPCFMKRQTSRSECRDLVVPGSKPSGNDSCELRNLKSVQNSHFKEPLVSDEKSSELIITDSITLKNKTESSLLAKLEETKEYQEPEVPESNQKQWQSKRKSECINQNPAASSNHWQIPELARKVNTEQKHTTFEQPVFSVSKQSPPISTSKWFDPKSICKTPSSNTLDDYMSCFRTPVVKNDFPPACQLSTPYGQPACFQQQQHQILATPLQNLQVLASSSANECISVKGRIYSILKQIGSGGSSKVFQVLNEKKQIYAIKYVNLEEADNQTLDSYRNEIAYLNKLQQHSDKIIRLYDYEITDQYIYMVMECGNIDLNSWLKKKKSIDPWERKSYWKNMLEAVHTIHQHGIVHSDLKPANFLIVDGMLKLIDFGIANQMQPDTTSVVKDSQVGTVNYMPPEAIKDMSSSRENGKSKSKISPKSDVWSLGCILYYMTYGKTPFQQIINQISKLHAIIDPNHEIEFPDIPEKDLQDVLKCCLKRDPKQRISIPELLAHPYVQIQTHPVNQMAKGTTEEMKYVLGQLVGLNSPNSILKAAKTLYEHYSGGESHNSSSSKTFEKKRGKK

[5] = system: T3, Receptor-type tyrosine-protein kinase FLT3 (Homo sapiens), P36888 [D835Y]; settings: at 1 µM
T3 sequence (whole entry): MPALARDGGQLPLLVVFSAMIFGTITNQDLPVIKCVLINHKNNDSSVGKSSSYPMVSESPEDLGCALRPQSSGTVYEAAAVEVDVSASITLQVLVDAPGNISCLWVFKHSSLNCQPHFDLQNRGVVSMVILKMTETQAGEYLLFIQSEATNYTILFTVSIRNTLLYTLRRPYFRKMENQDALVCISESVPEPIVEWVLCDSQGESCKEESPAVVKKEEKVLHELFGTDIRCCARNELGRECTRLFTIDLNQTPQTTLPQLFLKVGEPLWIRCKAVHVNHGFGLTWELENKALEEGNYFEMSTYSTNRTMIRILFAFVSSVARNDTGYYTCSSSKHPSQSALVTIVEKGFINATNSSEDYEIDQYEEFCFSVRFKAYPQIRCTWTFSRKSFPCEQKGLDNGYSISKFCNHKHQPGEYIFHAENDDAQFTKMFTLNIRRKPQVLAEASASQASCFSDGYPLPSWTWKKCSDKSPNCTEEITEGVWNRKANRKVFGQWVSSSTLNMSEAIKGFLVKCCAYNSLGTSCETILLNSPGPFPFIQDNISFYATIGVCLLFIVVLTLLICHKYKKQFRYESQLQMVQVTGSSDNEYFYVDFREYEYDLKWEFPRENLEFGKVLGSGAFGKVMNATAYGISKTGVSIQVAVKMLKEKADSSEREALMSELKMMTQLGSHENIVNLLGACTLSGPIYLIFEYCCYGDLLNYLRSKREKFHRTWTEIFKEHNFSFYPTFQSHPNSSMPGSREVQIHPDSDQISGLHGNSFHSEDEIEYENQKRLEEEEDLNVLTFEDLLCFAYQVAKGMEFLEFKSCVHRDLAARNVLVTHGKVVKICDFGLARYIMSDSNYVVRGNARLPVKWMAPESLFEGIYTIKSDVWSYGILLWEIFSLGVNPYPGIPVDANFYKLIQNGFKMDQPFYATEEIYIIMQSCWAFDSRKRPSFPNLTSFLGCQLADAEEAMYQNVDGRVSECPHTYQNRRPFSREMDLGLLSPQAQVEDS

[6] = target: Vascular endothelial growth factor receptor 3 (Homo sapiens) (UniProt P35916); settings: at 0.1 µM
Chain of Vascular endothelial growth factor receptor 3 (Homo sapiens) (P35916 whole entry): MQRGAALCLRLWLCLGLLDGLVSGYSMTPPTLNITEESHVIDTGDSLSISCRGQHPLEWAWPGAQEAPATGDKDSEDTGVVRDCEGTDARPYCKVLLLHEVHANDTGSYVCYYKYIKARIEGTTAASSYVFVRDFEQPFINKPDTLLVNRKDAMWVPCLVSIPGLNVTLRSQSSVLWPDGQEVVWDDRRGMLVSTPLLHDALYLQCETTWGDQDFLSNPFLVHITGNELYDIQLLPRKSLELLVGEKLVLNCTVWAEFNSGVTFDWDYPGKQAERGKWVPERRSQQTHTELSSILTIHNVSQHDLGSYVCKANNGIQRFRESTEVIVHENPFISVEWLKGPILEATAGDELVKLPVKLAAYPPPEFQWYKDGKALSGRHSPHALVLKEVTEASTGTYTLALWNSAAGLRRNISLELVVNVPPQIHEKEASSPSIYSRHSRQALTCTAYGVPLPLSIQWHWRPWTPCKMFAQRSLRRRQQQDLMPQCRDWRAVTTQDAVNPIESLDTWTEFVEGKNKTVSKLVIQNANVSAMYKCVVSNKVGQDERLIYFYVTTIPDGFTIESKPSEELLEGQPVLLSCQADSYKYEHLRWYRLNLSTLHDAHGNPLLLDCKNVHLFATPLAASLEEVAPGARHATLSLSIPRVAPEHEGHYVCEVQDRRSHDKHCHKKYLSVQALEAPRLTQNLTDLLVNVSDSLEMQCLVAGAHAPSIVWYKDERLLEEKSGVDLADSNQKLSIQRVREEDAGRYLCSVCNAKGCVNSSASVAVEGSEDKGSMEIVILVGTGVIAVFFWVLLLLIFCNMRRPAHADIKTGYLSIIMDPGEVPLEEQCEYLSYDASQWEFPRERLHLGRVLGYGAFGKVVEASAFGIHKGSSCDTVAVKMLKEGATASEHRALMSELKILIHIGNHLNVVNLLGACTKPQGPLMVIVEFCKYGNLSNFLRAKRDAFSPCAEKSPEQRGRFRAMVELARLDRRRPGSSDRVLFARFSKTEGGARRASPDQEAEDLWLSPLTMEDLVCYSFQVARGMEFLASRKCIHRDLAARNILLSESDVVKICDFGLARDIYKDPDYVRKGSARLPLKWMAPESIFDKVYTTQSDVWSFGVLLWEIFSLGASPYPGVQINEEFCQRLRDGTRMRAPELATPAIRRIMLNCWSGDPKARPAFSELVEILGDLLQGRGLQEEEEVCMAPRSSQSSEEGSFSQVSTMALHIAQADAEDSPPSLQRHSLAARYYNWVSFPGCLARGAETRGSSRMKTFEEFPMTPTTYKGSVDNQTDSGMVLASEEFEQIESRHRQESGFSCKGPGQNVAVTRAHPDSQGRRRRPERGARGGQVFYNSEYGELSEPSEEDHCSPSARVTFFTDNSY

[7] = target: Vascular endothelial growth factor receptor 3 (Homo sapiens) (UniProt P35916); settings: at 1 µM
[8] = target: Macrophage colony-stimulating factor 1 receptor (Homo sapiens) (UniProt P07333); settings: at 0.1 µM
Chain of Macrophage colony-stimulating factor 1 receptor (Homo sapiens) (P07333 whole entry): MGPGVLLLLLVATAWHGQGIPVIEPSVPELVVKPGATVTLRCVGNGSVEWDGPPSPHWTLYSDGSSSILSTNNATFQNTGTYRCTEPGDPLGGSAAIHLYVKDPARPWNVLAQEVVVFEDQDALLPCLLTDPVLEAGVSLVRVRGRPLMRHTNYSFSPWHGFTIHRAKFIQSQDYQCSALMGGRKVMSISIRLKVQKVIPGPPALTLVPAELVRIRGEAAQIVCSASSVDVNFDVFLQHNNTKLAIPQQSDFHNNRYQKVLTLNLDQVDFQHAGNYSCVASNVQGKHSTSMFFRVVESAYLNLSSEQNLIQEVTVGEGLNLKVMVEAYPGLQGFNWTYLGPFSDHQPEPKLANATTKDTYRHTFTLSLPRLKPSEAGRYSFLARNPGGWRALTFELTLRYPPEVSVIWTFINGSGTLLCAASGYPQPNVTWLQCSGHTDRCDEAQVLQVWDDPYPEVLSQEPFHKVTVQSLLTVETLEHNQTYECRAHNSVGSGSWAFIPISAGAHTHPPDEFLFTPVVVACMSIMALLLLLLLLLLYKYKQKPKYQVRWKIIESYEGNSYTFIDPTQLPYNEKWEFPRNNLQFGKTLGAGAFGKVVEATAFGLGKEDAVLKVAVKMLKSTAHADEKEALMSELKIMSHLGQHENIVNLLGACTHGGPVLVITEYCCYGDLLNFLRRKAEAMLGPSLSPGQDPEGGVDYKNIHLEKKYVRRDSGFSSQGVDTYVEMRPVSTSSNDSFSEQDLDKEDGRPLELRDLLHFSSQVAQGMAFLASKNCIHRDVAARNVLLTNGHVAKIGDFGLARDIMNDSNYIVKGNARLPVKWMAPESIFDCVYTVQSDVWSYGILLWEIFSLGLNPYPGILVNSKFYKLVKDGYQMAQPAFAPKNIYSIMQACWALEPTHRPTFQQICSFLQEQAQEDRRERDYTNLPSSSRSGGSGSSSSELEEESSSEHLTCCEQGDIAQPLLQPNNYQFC

[9] = target: Macrophage colony-stimulating factor 1 receptor (Homo sapiens) (UniProt P07333); settings: at 1 µM
[10] = target: Tyrosine-protein kinase Fyn (Homo sapiens) (UniProt P06241); settings: at 0.1 µM
Chain of Tyrosine-protein kinase Fyn (Homo sapiens) (P06241 2-537 limits assumed): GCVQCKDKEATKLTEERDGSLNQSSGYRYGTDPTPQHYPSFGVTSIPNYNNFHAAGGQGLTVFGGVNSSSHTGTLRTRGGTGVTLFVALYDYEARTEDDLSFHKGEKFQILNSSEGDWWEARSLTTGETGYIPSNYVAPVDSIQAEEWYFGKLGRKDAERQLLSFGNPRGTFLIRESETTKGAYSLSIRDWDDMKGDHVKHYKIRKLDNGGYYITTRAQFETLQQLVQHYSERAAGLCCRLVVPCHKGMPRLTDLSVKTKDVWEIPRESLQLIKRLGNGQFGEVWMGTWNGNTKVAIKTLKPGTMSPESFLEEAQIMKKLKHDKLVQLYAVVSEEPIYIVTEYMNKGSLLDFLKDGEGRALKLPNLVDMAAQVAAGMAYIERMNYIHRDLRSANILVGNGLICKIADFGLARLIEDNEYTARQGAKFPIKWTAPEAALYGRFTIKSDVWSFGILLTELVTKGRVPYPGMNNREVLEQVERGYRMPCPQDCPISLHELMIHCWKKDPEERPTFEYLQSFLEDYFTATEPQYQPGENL

Compound | inhibition [1] | inhibition [2] | inhibition [3] | inhibition [4] | inhibition [5] | inhibition [6] | inhibition [7] | inhibition [8] | inhibition [9] | inhibition [10]
CC(C)c1ccc2c(c1)NC(=O)/C2=N/Nc1ccc(S(N)(=O)=O)cc1 | 4.79% | 2.6% | 1.38% | 2.93% | 3.33% | 1.38% | 5.37% | 5.18% | 34.6% | 2.02%
Cc1cc(-c2ccccn2)cc(C)c1/C=C/c1cncc(-c2nn[nH]n2)c1 | 5.99% | 5.02% | 5.56% | 11.3% | 12% | 9.28% | 14.4% | 1.45% | 12.3% | 4.53%
CCn1c(-c2nonc2N)nc2ccc(F)cc21 | 6.41% | 6.39% | 4.59% | 12.1% | 1.01% | 6.14% | 6.77% | 1.29% | 0.35% | 2.04%
NS(=O)(=O)c1ccc(N/N=C2\C(=O)Nc3ccc(Cl)cc32)cc1 | 9.42% | 1.63% | 2.65% | 14% | 16.4% | 4.36% | 9.79% | 3.24% | 31.8% | 0.23%
COc1cccc(-n2nc(C)c3c(N/N=C(\C)c4ccncc4)ncnc32)c1 | 2.13% | -0.78% | 2.34% | 2.35% | 1.49% | 1.67% | 1.25% | -1.96% | 5.8% | 1.21%
CCS(=O)(=O)c1ccc(OC)c(Nc2ncc(-c3cccc(OC)c3)o2)c1 | 4.07% | 4.39% | 1.04% | 2.75% | 78.5% | 27.6% | 77.8% | 26.4% | 71.9% | 27.6%
NS(=O)(=O)c1ccc(NC=C2C(=O)Nc3ccc4ncsc4c32)cc1 | 32% | 4.42% | 6.99% | 52.1% | 87.5% | 63.9% | 102% | 47.5% | 85.5% | 5.49%
CC(C)c1ccc(Nc2nccc(-c3cnn4ncccc34)n2)cc1 | 11% | 2.9% | 4.81% | 5.54% | 23.1% | 0.79% | 9.77% | 23% | 72.1% | 1.04%
Cc1ccc(O)cc1Nc1ccnc2ccc(S(C)(=O)=O)cc12 | 7.62% | 4.22% | 2.78% | 8.17% | -0.22% | 21.3% | 68.8% | 5.71% | 15.8% | 92.4%
C[C@@H](Oc1cc(-n2cnc3ccc(OC[C@@H](O)CO)cc32)sc1C(N)=O)c1ccccc1Cl | 91.4% | 92.2% | 93.5% | 1.27% | 8.15% | 3.69% | 22.8% | 0.22% | 9.24% | 0.14%
Oc1cccc(-c2nc(-c3ccccc3)[nH]c2-c2ccncc2)c1 | 6.73% | 4.15% | 1.85% | 3.33% | 22.4% | 7.41% | 30.4% | 1.63% | 5.02% | 3.67%
COc1cc(Nc2nccc(-c3cnn4ncccc34)n2)cc(OC)c1 | 69.9% | 6.63% | 36.9% | 7.15% | 77.3% | 10.4% | 45.4% | 68.2% | 94.2% | 7.87%
CCOc1nccc2c1nc(-c1nonc1N)n2CC | 11.4% | 5.12% | 5.25% | 7.47% | -1.34% | 12.8% | 19.3% | 0.65% | 2.68% | 0.3%
NS(=O)(=O)c1cccc(Nc2cc(-c3ccc(F)cc3)n[nH]2)c1 | 9.48% | 3.38% | 3.33% | 5.88% | 13.9% | -0.78% | 2.02% | 3.25% | 16.6% | 1.7%
NS(=O)(=O)c1ccc(Nc2cc(-c3cccc(O)c3)n[nH]2)cc1 | 2.91% | 5.76% | 4.69% | 16% | 30.9% | 6.76% | 6.9% | 5.17% | 15.4% | 4.67%
COc1cc2ncnc(Nc3ccc4c(cnn4Cc4ccccc4)c3)c2cc1OC | 8.26% | 3.61% | 3.2% | 10.4% | 2.33% | 4.91% | 15% | -1.86% | 3.16% | 7.78%
O=C1Nc2ccc(-c3cccnc3)cc2C1=Cc1cc(Br)c(O)c(Br)c1 | 0.27% | 3.43% | 7.7% | 6.45% | 13.7% | 2.46% | 4.42% | 4.24% | 7.78% | 2.17%

From ChEMBL document CHEMBL1961873, “Compounds: GSK PKIS; Assays: Nanosyn kinase panel” (2012)
